Data published in PubChem BioAssay AID1159580 (chemical genetic matrix, 2015).
Among all 5,500 compounds or so, about 2,000 (36%) were called active. Not shown: some 18% with an inconclusive outcome. Cut-off read from the data, not from the text of the source: active = normalized growth mostly below about 0.91 (no sharp cut-off); inconclusive = no clear call, values can overlap the other calls; inactive = mostly above about 0.92. The list shows a part of the results.

Test: chemical genetic growth profiling, strain panel (AID 1159580);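 note: tested at 20 µM; growth read once vehicle control cultures reached saturation at 30 °C; 1 = growth at the plate median or of vehicle wells; lower values mean less growth of the strain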
Conditions: growth OD

Measured: normalized growth

C#C[C@]1(O)CCC2C3CCC4=Cc5oncc5C[C@]4(C)C3CC[C@@]21C (some centres not stated)
inactive: S. cerevisiae deletion strains, locus YJR066W, strain TOR1, hits give low values 0.956 | S. cerevisiae deletion strains, locus YKL009W, strain mrt4, hits give low values 0.954 | S. cerevisiae deletion strains, locus YKL160W, strain elf1, hits give low values 0.925 | S. cerevisiae deletion strains, locus YKR026C, strain gcn3, hits give low values 0.948 | S. cerevisiae deletion strains, locus YKR091W, strain srl3, hits give low values 0.964 | S. cerevisiae deletion strains, locus YLL001W, strain dnm1, hits give low values 0.921 | S. cerevisiae deletion strains, locus YLL026W, hits give low values 0.94 | S. cerevisiae deletion strains, locus YLL041C, strain sdh2, hits give low values 0.961 | S. cerevisiae deletion strains, locus YLR058C, strain SHM2, hits give low values 0.898 | S. cerevisiae deletion strains, locus YLR102C, strain apc9, hits give low values 0.949 | S. cerevisiae deletion strains, locus YLR113W, strain HOG1, hits give low values 0.95 | S. cerevisiae deletion strains, locus YLR221C, strain rsa3, hits give low values 0.957 | S. cerevisiae deletion strains, locus YLR258W, strain gsy2, hits give low values 0.955 | S. cerevisiae deletion strains, locus YLR320W, strain mms22, hits give low values 0.914 | S. cerevisiae deletion strains, locus YLR342W, strain FKS1 (second series), hits give low values 0.926 | S. cerevisiae deletion strains, locus YLR357W, strain rsc2, hits give low values 0.944 | S. cerevisiae deletion strains, locus YLR370C, strain arc18, hits give low values 0.975 | S. cerevisiae deletion strains, locus YLR384C, strain iki3, hits give low values 0.958 | S. cerevisiae deletion strains, locus YML016C, strain PPZ1, hits give low values 0.935 | S. cerevisiae deletion strains, locus YML032C, strain rad52, hits give low values 0.928 | S. cerevisiae deletion strains, locus YML120C, strain ndi1, hits give low values 0.924 | S. cerevisiae deletion strains, locus YMR058W, strain fet3, hits give low values 0.938 | S. cerevisiae deletion strains, locus YMR078C, strain ctf18, hits give low values 0.923 | S. cerevisiae deletion strains, locus YMR125W, strain sto1, hits give low values 0.94 | S. cerevisiae deletion strains, locus YMR129W, hits give low values 0.959 | S. cerevisiae deletion strains, locus YMR205C, strain PFK2, hits give low values 0.92 | S. cerevisiae deletion strains, locus YMR223W, strain ubp8, hits give low values 0.953 | S. cerevisiae deletion strains, locus YMR231W, strain pep5, hits give low values 0.965 | S. cerevisiae deletion strains, locus YMR263W, strain SAP30, hits give low values 0.926 | S. cerevisiae deletion strains, locus YMR307W, strain GAS1, hits give low values 0.73 | S. cerevisiae deletion strains, locus YNL067W, strain RPL9B, hits give low values 0.927 | S. cerevisiae deletion strains, locus YNL183C, strain NPR1, hits give low values 0.95 | S. cerevisiae deletion strains, locus YNL209W, strain ssb2, hits give low values 0.991 | S. cerevisiae deletion strains, locus YNL248C, strain rpa49, hits give low values 0.982 | S. cerevisiae deletion strains, locus YNL250W, strain rad50, hits give low values 0.928 | S. cerevisiae deletion strains, locus YNL298W, strain CLA4, hits give low values 0.953 | S. cerevisiae deletion strains, locus YNL322C, strain KRE1 (second series), hits give low values 0.945 | S. cerevisiae deletion strains, locus YNR049C, strain mso1, hits give low values 0.961 | S. cerevisiae deletion strains, locus YNR052C, strain pop2, hits give low values 0.956 | S. cerevisiae deletion strains, locus YOL012C, strain htz1 0.535 | S. cerevisiae deletion strains, locus YOR001W, strain rrp6, hits give low values 0.972 | S. cerevisiae deletion strains, locus YOR061W, strain CKA2, hits give low values 0.904 | S. cerevisiae deletion strains, locus YOR069W, strain VPS5, hits give low values 0.955 | S. cerevisiae deletion strains, locus YOR070C, strain gyp1, hits give low values 0.975 | S. cerevisiae deletion strains, locus YOR080W, strain dia2, hits give low values 0.957 | S. cerevisiae deletion strains, locus YOR083W, strain WHI5, hits give low values 0.941 | S. cerevisiae deletion strains, locus YOR106W, strain vam3, hits give low values 0.963 | S. cerevisiae deletion strains, locus YOR136W, strain idh2, hits give low values 0.922 | S. cerevisiae deletion strains, locus YOR231W, strain MKK1, hits give low values 0.988 | S. cerevisiae deletion strains, locus YOR265W, strain rbl2, hits give low values 0.966 | S. cerevisiae deletion strains, locus YOR270C, strain vph1, hits give low values 0.824 | S. cerevisiae deletion strains, locus YOR290C, strain snf2, hits give low values 1 | S. cerevisiae deletion strains, locus YOR316C, strain cot1, hits give low values 0.925 | S. cerevisiae deletion strains, locus YPL051W, strain arl3, hits give low values 0.945 | S. cerevisiae deletion strains, locus YPL078C, strain atp4, hits give low values 0.902 | S. cerevisiae deletion strains, locus YPL106C, strain sse1, hits give low values 0.984 | S. cerevisiae deletion strains, locus YPL240C, strain hsp82, hits give low values 0.967 | S. cerevisiae deletion strains, locus YPL241C, strain CIN2, hits give low values 0.931 | S. cerevisiae deletion strains, locus YPL256C, strain CLN2, hits give low values 0.975 | S. cerevisiae deletion strains, locus YPR167C, strain met16, hits give low values 0.926 | S. cerevisiae strains, strain wild type, hits give low values 0.911
active: S. cerevisiae deletion strains, locus YKL068W, hits give low values 0.922 | S. cerevisiae deletion strains, locus YKL085W, strain MDH1 (second series), hits give low values 0.889 | S. cerevisiae deletion strains, locus YKL085W, strain MDH1, hits give low values 0.889 | S. cerevisiae deletion strains, locus YKR001C, strain vps1, hits give low values 0.831 | S. cerevisiae deletion strains, locus YLR027C, strain aat2, hits give low values 0.911 | S. cerevisiae deletion strains, locus YLR039C, strain RIC1, hits give low values 0.574 | S. cerevisiae deletion strains, locus YLR262C, strain YPT6 (second series), hits give low values 0.792 | S. cerevisiae deletion strains, locus YLR262C, strain YPT6, hits give low values 0.565 | S. cerevisiae deletion strains, locus YLR268W, strain sec22, hits give low values 0.838 | S. cerevisiae deletion strains, locus YLR330W, strain CHS5, hits give low values 0.902 | S. cerevisiae deletion strains, locus YLR342W, strain FKS1, hits give low values 0.875 | S. cerevisiae deletion strains, locus YLR371W, strain rom2, hits give low values 0.852 | S. cerevisiae deletion strains, locus YLR418C, strain cdc73, hits give low values 0.645 | S. cerevisiae deletion strains, locus YML124C, strain tub3, hits give low values 0.92 | S. cerevisiae deletion strains, locus YNL071W, strain lat1, hits give low values 0.841 | S. cerevisiae deletion strains, locus YNL233W, strain BNI4, hits give low values 0.843 | S. cerevisiae deletion strains, locus YNL271C, strain bni1, hits give low values 0.908 | S. cerevisiae deletion strains, locus YNL307C, strain MCK1, hits give low values 0.759 | S. cerevisiae deletion strains, locus YOL147C, strain pex11, hits give low values 0.899 | S. cerevisiae deletion strains, locus YOR144C, strain elg1, hits give low values 0.914 | S. cerevisiae deletion strains, locus YOR184W, strain ser1, hits give low values 0.59 | S. cerevisiae deletion strains, locus YPL055C, strain LGE1, hits give low values 0.75 | S. cerevisiae deletion strains, locus YPR119W, strain clb2, hits give low values 0.915 | S. cerevisiae deletion strains, locus YPR141C, strain kar3, hits give low values 0.895 | S. cerevisiae deletion strains, locus YPR163C, strain tif3, hits give low values 0.877 | S. cerevisiae deletion strains, strain wtn01, hits give low values 0.887
